The source of these data is PubChem BioAssay (NCATS).

Assay [1] in a line: Validation screen for small molecules that induce genotoxicity in human embryonic kidney (HEK293T) cells expressing luciferase-tagged ELG1 (AID 493106). Note: 0% is about no effect. Summed up: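 ELG1-luciferase reporter readout (ONE-Glo, 30 min, room temperature) after 16 hr compound treatment at 37 °C of HEK293T cells at 2,000 per well. Rising luminescence flags genotoxic stress.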
Assay [2] has as its target ATPase family AAA domain-containing protein 5 (Homo sapiens) (UniProt Q96QE3). Put plainly: Validation screen for small molecules that inhibit ELG1-dependent DNA repair in human embryonic kidney (HEK293T) cells expressing luciferase-tagged ELG1 (AID 493107). Note: nearly all actives have a fitted effect of over 70% in size. Note: potency is the fitted concentration of half-maximal effect. Summed up:
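Luciferase read-out, ONE-Glo, 30 min at room temperature, follows 16 h co-exposure at 37 C of compound and the DNA-damaging agent 5-fluorouridine. Cells: HEK293T with ELG1-luciferase fusion, 2,000 per well, DMSO as vehicle.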

Assay [3] addresses Thyrotropin-releasing hormone receptor (Homo sapiens) (UniProt P34981). Put plainly: qHTS for Small Molecule Agonists and Allosteric Enhancers of Human TRH Receptor: Validation Screen for Agonists (AID 493127;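 active = calcium activation more than 3 SD above the typical response in the agonist read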;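 note: intracellular calcium rise by fluo-8 fluorescence before TRH EC20 addition; 0% is about no effect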). The settings on record: TRH receptor agonist cell assay; at 2 µM; stronger effect = higher value. Summed up: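 Compound-evoked intracellular calcium release in fluo-8-loaded TRHR cells, read kinetically on FDSS (Ex 480/Em 530, 1 s/cycle) after 23 nL pintool transfer. Agonist phase preceded 10 nM TRH EC20 addition.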
Background: In qHTS, concentration-response curves come from the screen itself.

A short description of assay [4]: Nrf2 qHTS screen for inhibitors: Validation (AID 493153; active = well fitted inhibition curve with a large enough effect in the main read-out, with a control signal flat, not every such curve was filed as active). To be noted: viability change: measured here: cytotoxicity max response. Summed up:
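Concentration-response on A549 ARE_Fluc reporter cells exposed 18-24 h at 37 C, 5% CO2. Cytotoxicity read first by CellTiter-Fluor fluorescence (Ex 405/Em 525), then Nrf2 inhibition by BugLite luminescence after 15 min.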

The nature of assay [5]: qHTS for Inhibitors of Cell Surface uPA Generation: Validation Assay (AID 493164).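 Note: RAW 264.7 macrophage cells exposed to compound for 18 h; 0% is about no effect.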 In outline: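 ATP-Lite luminescence read-out: ATP remains high when uPA activity-dependent LF translocation into the cytoplasm is blocked. RAW 264.7 cells, 18 h compound exposure at 37 C; 7-point titration, 2.45 nM to 38.3 uM final.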
Assay [6] has as its target Galactokinase (Homo sapiens) (UniProt P51570). Nature of the assay: qHTS Validation Assay for Inhibitors of Human Galactokinase (GALK) (AID 493189). Note: 0% is about no effect. In outline:
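GALK (5 nM) with 35 uM ATP and 100 uM galactose in HEPES pH 8.0 with MgCl2, NaCl, DTT and BSA. Reaction ran 1 h at room temperature. Residual ATP read by Kinase-Glo Plus luminescence.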

Assay [7] in a line: Validation screen for small molecules that induce DNA re-replication in SW480 colon adenocarcinoma cells (AID 504364). Note: 0% is about no effect. Summed up: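 Image-based DNA content read-out: Hoechst stain 40 min, total nuclear fluorescence intensity (ex 405 nm, em 500-530 nm) after 48 h compound exposure of 250 SW480 cells/well at 37 C, 5% CO2, versus DMSO vehicle.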
Assay [8] deals with Phosphoglycerate kinase, glycosomal (Trypanosoma brucei brucei) (UniProt P07378). Put plainly: qHTS Validation Assay to Find Inhibitors of Phosphoglycerate Kinase (AID 504547).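 Note: control wells lack PGK and mark full inhibition.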 In outline:
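Compounds are pinned into the substrate/PGK mixture, and GAPDH (100nM final) is added to start the reaction by producing 1,3-BPG. After 60 minutes at room temperature, Kinase-Glo Plus is added and luminescence is measured 10 minutes later.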

Assay [9] addresses phosphoglycerate mutase (Leishmania major) (UniProt Q4Q090). Nature of the assay: qHTS Validation Assay to Find Inhibitors of Phosphoglycerate Mutase (AID 504548). Note: series mostly up to about 58 µM; % is set by controls: 0 for no effect and ±100 for the full control effect. In outline: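 Lm PGAM at 1.25 nM final with substrate in 100 mM TEA pH 7.6, 5 mM MgCl2, 0.01% Tween-20; 45 min at room temperature. Kinase-GloPlus added, 10 min, end-point luminescence read.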
Assay [10] deals with Peptidyl-prolyl cis-trans isomerase NIMA-interacting 1 (Homo sapiens) (UniProt Q13526). Put plainly: qHTS Validation Assay to Find Inhibitors of Pin1 (AID 504536; active = well fitted inhibition curve with a large enough effect in the polarisation, with a control signal flat, not every such curve was filed as active; the % refers to the polarisation;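 note: 0% = full Pin1 enzyme wells and -100% = no-enzyme wells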). Summed up:
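Fluorescence polarization competition: compounds (titration) displace HiFluor-488-labeled Pin1-1b peptide from Pin1 (0.3 uM final) in pH 7.5 HEPES buffer with DTT, 10 min at room temperature; %Activity normalized to no-enzyme wells, curves fitted.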

Several values for one entry are separate records, joined by “and”; a condition that tells them apart may be missing. Identical values can stand only once. Inconclusive results are not listed. Activity calls are given as the source filed them. Unless noted, calls come from the whole dose curve; as a rule, active = well fitted curve in the direction sought with a large enough effect; inconclusive = small, poorly fitted or top-dose-only effect, or another doubt; inactive = no such curve, though single readings can be large; an effect the other way counts as inactive or inconclusive.

Sequence of Peptidyl-prolyl cis-trans isomerase NIMA-interacting 1 (Homo sapiens) (Q13526 whole entry, looked up): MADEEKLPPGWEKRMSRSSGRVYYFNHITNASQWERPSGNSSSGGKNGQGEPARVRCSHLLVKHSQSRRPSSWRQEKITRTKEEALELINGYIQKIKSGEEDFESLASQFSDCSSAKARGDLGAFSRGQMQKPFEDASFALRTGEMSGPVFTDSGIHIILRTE
Sequence of Phosphoglycerate kinase, glycosomal (Trypanosoma brucei brucei) (P07378 whole entry, looked up): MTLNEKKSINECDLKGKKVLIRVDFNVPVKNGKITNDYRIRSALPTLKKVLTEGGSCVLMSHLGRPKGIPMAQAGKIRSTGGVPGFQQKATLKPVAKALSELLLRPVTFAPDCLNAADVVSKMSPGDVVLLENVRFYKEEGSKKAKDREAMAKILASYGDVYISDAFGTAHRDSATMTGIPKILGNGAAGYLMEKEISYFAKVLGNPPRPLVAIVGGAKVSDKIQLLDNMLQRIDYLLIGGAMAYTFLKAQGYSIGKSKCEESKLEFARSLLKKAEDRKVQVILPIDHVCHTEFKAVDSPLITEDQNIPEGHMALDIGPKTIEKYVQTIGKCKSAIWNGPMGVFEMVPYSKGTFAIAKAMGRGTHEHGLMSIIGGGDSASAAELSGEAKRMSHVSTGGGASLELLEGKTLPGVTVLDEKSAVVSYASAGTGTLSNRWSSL
Sequence of Thyrotropin-releasing hormone receptor (Homo sapiens) (P34981 whole entry, looked up): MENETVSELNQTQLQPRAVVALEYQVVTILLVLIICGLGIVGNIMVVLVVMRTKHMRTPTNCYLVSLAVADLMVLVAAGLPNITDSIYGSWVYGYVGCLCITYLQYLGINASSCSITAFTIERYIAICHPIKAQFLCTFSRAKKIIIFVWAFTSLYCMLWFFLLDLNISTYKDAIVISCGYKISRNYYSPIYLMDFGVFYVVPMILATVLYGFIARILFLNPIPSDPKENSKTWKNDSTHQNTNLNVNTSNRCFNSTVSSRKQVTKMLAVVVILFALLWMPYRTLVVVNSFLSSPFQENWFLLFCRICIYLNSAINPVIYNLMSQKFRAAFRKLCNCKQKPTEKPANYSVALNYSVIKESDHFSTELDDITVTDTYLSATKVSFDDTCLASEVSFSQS
Sequence of ATPase family AAA domain-containing protein 5 (Homo sapiens) (Q96QE3 whole entry, looked up, the tested form may be a part): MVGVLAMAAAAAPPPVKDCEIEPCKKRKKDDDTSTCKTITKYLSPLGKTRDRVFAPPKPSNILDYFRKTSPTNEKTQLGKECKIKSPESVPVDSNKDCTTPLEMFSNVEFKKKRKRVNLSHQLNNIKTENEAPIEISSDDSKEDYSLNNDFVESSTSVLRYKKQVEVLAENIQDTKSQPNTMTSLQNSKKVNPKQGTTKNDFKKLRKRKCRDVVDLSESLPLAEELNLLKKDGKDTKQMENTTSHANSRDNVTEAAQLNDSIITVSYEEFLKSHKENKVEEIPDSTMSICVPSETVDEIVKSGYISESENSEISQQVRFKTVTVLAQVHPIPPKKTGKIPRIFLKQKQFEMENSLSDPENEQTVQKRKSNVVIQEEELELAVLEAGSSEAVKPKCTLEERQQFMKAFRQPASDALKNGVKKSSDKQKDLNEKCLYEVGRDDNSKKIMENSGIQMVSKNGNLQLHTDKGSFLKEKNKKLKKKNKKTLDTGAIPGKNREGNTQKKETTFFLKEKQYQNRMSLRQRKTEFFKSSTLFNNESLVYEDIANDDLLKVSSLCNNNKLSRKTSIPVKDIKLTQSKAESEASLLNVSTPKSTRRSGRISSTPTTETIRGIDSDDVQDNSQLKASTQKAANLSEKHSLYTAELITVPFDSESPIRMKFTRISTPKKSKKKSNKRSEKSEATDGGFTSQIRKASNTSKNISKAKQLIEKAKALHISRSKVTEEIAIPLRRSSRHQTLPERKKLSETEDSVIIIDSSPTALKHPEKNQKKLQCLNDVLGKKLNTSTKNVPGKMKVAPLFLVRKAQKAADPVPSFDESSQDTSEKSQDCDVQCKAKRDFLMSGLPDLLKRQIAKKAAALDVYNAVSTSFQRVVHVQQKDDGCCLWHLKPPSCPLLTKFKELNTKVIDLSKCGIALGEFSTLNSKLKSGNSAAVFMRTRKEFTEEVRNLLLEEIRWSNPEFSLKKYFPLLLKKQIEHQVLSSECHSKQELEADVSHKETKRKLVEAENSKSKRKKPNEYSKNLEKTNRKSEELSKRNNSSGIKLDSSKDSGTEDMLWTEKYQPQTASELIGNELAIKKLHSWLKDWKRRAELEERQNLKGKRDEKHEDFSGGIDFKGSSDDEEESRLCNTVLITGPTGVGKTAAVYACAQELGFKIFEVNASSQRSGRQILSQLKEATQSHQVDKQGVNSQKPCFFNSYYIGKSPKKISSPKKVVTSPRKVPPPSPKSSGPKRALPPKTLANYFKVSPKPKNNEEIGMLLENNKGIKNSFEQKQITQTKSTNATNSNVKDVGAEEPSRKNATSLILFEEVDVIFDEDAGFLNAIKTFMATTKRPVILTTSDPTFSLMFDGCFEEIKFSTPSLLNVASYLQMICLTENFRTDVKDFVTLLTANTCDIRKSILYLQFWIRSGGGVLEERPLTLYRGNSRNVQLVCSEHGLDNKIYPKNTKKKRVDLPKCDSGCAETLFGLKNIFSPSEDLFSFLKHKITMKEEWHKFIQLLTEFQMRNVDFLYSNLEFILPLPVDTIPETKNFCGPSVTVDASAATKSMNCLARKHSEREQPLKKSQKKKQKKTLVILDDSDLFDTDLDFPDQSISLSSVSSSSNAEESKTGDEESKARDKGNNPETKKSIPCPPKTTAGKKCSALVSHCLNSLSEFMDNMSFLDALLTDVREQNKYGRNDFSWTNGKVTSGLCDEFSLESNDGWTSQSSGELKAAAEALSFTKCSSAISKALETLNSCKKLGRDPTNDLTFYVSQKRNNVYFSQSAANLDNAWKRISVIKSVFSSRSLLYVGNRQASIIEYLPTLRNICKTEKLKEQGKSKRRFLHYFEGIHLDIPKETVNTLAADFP
Sequence of phosphoglycerate mutase (Leishmania major) (Q4Q090 1-553): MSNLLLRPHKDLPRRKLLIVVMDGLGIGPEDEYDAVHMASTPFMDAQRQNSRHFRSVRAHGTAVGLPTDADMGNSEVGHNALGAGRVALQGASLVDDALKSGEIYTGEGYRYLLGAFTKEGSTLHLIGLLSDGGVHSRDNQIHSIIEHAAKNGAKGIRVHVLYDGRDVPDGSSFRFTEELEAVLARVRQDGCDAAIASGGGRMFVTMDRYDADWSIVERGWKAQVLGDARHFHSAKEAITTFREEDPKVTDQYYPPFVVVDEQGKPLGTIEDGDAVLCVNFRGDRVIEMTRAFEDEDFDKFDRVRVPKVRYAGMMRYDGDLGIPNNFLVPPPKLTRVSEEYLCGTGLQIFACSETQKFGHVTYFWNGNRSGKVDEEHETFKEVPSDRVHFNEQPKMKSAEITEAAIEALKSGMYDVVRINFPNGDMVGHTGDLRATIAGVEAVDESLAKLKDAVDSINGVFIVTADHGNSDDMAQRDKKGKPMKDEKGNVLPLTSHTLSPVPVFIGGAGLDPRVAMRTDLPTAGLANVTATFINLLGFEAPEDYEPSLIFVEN
Sequence of Galactokinase (Homo sapiens) (P51570 whole entry, looked up): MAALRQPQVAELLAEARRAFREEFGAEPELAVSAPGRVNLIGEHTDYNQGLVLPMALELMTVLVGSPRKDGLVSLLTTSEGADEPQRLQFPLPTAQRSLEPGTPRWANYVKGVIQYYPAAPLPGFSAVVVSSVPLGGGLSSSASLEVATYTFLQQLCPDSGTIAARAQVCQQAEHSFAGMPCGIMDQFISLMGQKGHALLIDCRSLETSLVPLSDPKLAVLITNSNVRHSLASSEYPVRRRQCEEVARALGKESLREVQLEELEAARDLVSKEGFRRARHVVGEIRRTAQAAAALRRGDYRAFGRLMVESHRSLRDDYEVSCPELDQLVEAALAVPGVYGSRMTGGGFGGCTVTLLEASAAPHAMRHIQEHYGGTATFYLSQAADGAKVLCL

Regarding `CC(C)Oc1cccnc1N(C)C1CCN(Cc2ccccc2)CC1`, the call in assay [1], in assay [4], in assay [5], in [6], in assay [7] and in [8] was inactive. In addition, the result in assay [9] was inactive. The Potency result in assay [2] is “inactive”. The activation in [3] is 0% (inactive). The viability change in [4] came to 1.23%.

For the compound `CN1C2CCC1CC(OC(=O)c1cc(Cl)cc(Cl)c1)C2` (centres undefined), the outcome in assay [1], in assay [4], in assay [5], in assay [6], in [7] and in assay [8] was inactive. In addition, the compound was called inactive in assay [9]. In addition, the Potency result in assay [2] was “inactive”. Further, the activation in assay [3] is 3.5% (inactive). Further, the viability change in assay [4] stood at 1.01%.

Consider `NCCc1c[nH]c2ccc(O)cc12`, for which the outcome in assay [1], in assay [4], in [5], in assay [6], in [7] and in [10] was inactive. Further, the compound was called inactive in assay [8] and in [9]. In addition, the Potency result in assay [2] was “inactive”. The activation in assay [3] was 1.44% (inactive). For the same compound, the viability change in [4] was found to be 0.321%.

For the compound `NCc1cc(=O)[nH]o1`, the outcome in assay [1], in assay [4], in [5], in assay [6], in assay [7] and in [8] was inactive. In [9], the result was inactive. Also, the Potency entry in [2] was “inactive”. For the same compound, the activation in assay [3] was -4.19% (inactive). In addition, the viability change in assay [4] came out at 4.87%.

As to `Clc1ccc(C(c2ccc(Cl)cc2)n2cc[n+](CC(OCc3ccc(Cl)cc3Cl)c3ccc(Cl)cc3Cl)c2)cc1` (centres undefined), the result in [1] and in assay [6] was inactive. Further, the activation in [3] was -4.62% (inactive).

As for `Cc1nccc2c1[nH]c1ccccc12`, the outcome in [1], in assay [4], in assay [5], in assay [6], in assay [7] and in assay [8] was inactive. Further, the call in assay [9] was inactive. In assay [2], the Potency is 9.2 µM (active). For the same compound, the activation in assay [3] is 0.938% (inactive). Besides, the viability change in assay [4] stood at 6.29%.

On to `CC[C@@H](C(N)=O)N1CCCC1=O`, for which the outcome in [1], in [4], in assay [5], in assay [10], in [8] and in assay [9] was inactive. In addition, the Potency result in assay [2] is “inactive”. For the same compound, the viability change in [4] was found to be 0%.

Regarding `NCCc1c[nH]c2ccccc12`, the outcome in assay [1], in assay [4], in assay [5], in assay [6], in [7] and in assay [8] was inactive. Also, the result in assay [9] was inactive. Also, in assay [3], the activation is -0.438% (inactive). Moreover, the viability change in [4] is -0.0651%.

`Cc1nc(-c2ccc(-c3ccc(C(=O)N4CCc5cc6c(cc54)C4(CCN(C)CC4)CO6)cc3)c(C)c2)no1`: the activation in [3] is 1.44% (inactive). In addition, the result in assay [6] and in [7] was inactive.

In the case of `c1ccc2sc(C3(N4CCCCC4)CCCCC3)cc2c1`, the compound was classed as inactive in assay [1], in [4], in assay [5], in [6], in [7] and in assay [8]. The outcome in assay [9] was inactive. In assay [2], the Potency entry was “inactive”. The activation in [3] was -13.1% (inactive). Besides, the viability change in [4] was -6.89%.

Regarding `c1ccc(CCCN2CCN(CCOC(c3ccccc3)c3ccccc3)CC2)cc1`, the compound was called inactive in assay [1], in [4], in [5], in [6], in assay [8] and in [9]. Also, the activation in assay [3] is 0.0625% (inactive). Moreover, the viability change in assay [4] was -4.56%.

On to `C=CCN1CC[C@]23CCCCC2[C@H]1Cc1ccc(O)cc13` (some centres undefined), for which the result in assay [1], in assay [4], in assay [5], in assay [6], in assay [7] and in assay [8] was inactive. Further, the call in [9] was inactive. In addition, the Potency entry in assay [2] is “inactive”. Also, the activation in assay [3] is 2% (inactive). Besides, the viability change in assay [4] is -5%.

Turning to `CCCCc1ccc(C(=O)O)nc1`, the outcome in assay [1], in assay [5], in assay [6], in [7], in assay [8] and in assay [9] was inactive. Also, in [2], the Potency entry was “inactive”. In assay [3], the activation was 1.25% (inactive).

Take `C[N+]1(C)C2CCC1CC(OC(=O)C(CO)c1ccccc1)C2` (centres undefined): the call in assay [1], in assay [4], in [5], in assay [6], in assay [7] and in assay [10] was inactive. Also, the outcome in assay [8] and in [9] was inactive. Also, the Potency entry in [2] was “inactive”. For the same compound, in assay [4], the viability change was 9.4% and 1.15%.

Take `C[C@]12N[C@H](Cc3ccccc31)c1ccccc12`: the outcome in [1], in [4], in assay [5], in assay [6], in assay [7] and in assay [8] was inactive. Moreover, the compound was classed as inactive in assay [9]. For the same compound, the Potency entry in assay [2] was “inactive”. The viability change in assay [4] worked out at 0.285%.
